Consider 15 compounds from paper PMC5540273 (PLoS ONE, 2017).

What all share (conditions): concentration: 1 μM, replicates: in singlicate; n = 1
For test [1], the system named is EPHA7.
In test [2] the test system is EPHA8.
For test [3], the system named is EPHB1.
In test [4] the test system is EPHB2.
In test [5] the test system is EPHB3.
For test [6], the system named is EPHB4.
For test [7], the system named is EPHB6.
The subject of test [8] is ERBB2.
Test [9] has as its system ERBB3.
For test [10], the system named is ERBB4.
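Also: KINOMEscan kinase panel screen.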

For the compound `COc1cc(Nc2nccc(N3CCC(NC(=O)Nc4ccc5c(c4)OCO5)C3)n2)cc(OC)c1OC` (stereo not drawn) [GSK1379766], the “%Inh” value in test [1] is 0%; in test [2], 3%; in test [3], 7%; in [4], 0%; in [5], 6%; in [6], 0%. In addition, the “%Inh” value in test [7] is recorded as 97.6%; in test [8], 0%; in test [9] it was 0%; in [10], 31%.
As to `CS(=O)(=O)c1cccc(CNc2nc(Nc3ccc4c(c3)CCC(=O)N4)ncc2C(F)(F)F)c1`, the “%Inh” value in test [1], in test [2], in test [3], in test [4], in [5] and in test [6] was 0% in each case. The “%Inh” value in test [7] was 21%; in [8], 45%; in test [9] it was 0%; in [10] it was 3%.
On to `Cc1ccc(NC(=O)c2cccc(N3CCCCC3)c2)cc1-c1ccc(C(=O)NCC2CC2)cc1` [GSK1917008], for which the “%Inh” value turned out to be 24% in [1]; 41% in test [2]; 30% in test [3]; 0% in [4]; 27% in [5]; 31% in test [6]. Further, the “%Inh” value is 21% in [7], 0% in [8], 0% in test [9] and 2% in test [10].
On to `COc1ccc(NC(=O)c2ccoc2)cc1-c1ccc(C(=O)NCC2CC2)cc1` [GW810437], for which the “%Inh” value is recorded as 0% in test [1]; 1% in test [2]; 4% in test [3]; 0% in test [4]; 0% in test [5]; 0% in test [6]. In addition, the “%Inh” value in [7] was found to be 24%; in [8], 15%; in test [9], 12%; in test [10], 7%.
On to `Cl.N#CCc1ccc(Nc2nccc(Nc3ccc(Oc4ccccc4)cc3)n2)cc1` [GW639905], for which the “%Inh” value is on record as 0% in test [1]; 0% in [2]; 0% in test [3]; 6% in test [4]; 0% in test [5]; 0% in [6]. In addition, the “%Inh” value in test [7] turned out to be 46%; in test [8] it was 23%; in test [9], 96.3%; in test [10], 53%.
`CCNC(=O)/C=C/c1n[nH]c2cc(Sc3ccccc3C(=O)NC)ccc12`: the “%Inh” value in test [1] was 0%; in [2] it was 0%; in test [3], 0%; in test [4] it was 1%; in [5], 10%; in [6], 14%. Further, the “%Inh” value in [7] worked out at 20%; in [8] it was 16%; in [9] it was 3%; in test [10] it was 1%.
As for `COC(=O)Nc1nc2ccc(Oc3ccc(NC(=O)Nc4cc(C(F)(F)F)ccc4F)cc3)cc2[nH]1.Cl` [GW654607], the “%Inh” value in test [1] is 89%; in test [2], 99.6%; in [3], 81%; in [4], 80%; in [5], 40%; in [6], 58%. Further, the “%Inh” value was 92.4% in test [7], 6% in test [8], 0% in test [9] and 6% in test [10].
Take `Cc1ccccc1CC(=O)N1CCc2cc(-c3cn(C)c4ncnc(N)c34)ccc21` [GSK2603346]: the “%Inh” value in test [1] was found to be 0%; in test [2], 5%; in [3], 8%; in test [4], 0%; in test [5], 0%; in test [6], 0%. The “%Inh” value in [7] was determined as 53%; in [8], 8%; in test [9], 0%; in test [10], 32%.
Regarding `COc1ccc(C)c(Nc2ccnc(Nc3ccc(-c4cnc[nH]4)cc3)n2)c1.Cl` [GW784041], the “%Inh” value in [1] was determined as 6%; in test [2] it was 26%; in test [3], 14%; in test [4], 21%; in test [5], 17%; in test [6], 60%. In addition, the “%Inh” value in test [7] is reported as 69%; in test [8], 0%; in test [9], 89%; in [10] it was 0%.
For the compound `CCNc1nccc(-c2c(-c3ccc(F)cc3)ncn2C2CCN(C)CC2)n1`, the “%Inh” value in [1], in test [2], in [3], in test [4], in test [5] and in test [6] was 0% each time. In addition, the “%Inh” value in test [7] came out at 9%; in test [8], 0%; in [9] it was 9%; in [10], 0%.
Regarding `O=C(Nc1n[nH]c2nc(-c3cccc(O)c3)ccc12)C1CC1` [SB-711805], the “%Inh” value in [1] is 11%; in [2], 30%; in test [3] it was 14%; in test [4] it was 0%; in [5], 1%; in test [6], 5%. In addition, the “%Inh” value was 48% in [7], 0% in test [8], 0% in [9] and 0% in test [10].
Turning to `CN(C)c1ncnc2nc[nH]c12` [SKF-31736], the “%Inh” value in [1], in [2], in [3], in test [4], in test [5] and in test [6] was 0% each time. In addition, the “%Inh” value in [7] is on record as 0%; in test [8] it was 24%; in test [9], 13%; in test [10], 0%.
With `O=C(Nc1n[nH]c2cc(-c3cccs3)ccc12)C1CC1` [SB-731284], the “%Inh” value in test [1], in test [2], in [3], in test [4], in test [5] and in test [6] was 0% each time. In addition, the “%Inh” value in test [7] is 55%; in test [8], 12%; in test [9], 0%; in test [10], 0%.
Consider `CN(c1ccc2c(c1)nc(NCc1ccccc1)n2C)c1ccnc(Nc2ccc(CS(C)(=O)=O)cc2)n1.Cl` [GW811603], for which the “%Inh” value in test [1] was 20%; in [2], 47%; in [3] it was 0%; in test [4], 0%; in test [5] it was 0%; in test [6], 2%. The “%Inh” value in test [7] turned out to be 87%; in [8], 35%; in [9], 28%; in test [10] it was 17%.
As for `Cl.Cl.NCC(NC(=O)c1cc(-c2cccnc2)c(-c2ccnc3[nH]ccc23)s1)c1ccccc1` (stereo not drawn) [GSK1323434], the “%Inh” value was found to be 17% in test [1]; 33% in [2]; 23% in test [3]; 22% in test [4]; 0% in test [5]; 18% in test [6]. For the same compound, the “%Inh” value in test [7] came out at 21%; in test [8], 58%; in test [9], 1%; in [10], 48%.
